Screens: PubChem, National Center for Advancing Translational Sciences (NCATS)
Lassa entry inh – inhibitors of Lassa virus binding or cell entry | Lassa virus pseudotype entry inhibition, cell reporter | Potency, µM (highest dose often 37.9 µM), without a hit: top-dose activity change, negative = inhibition, usual class: inhibitors | 300,000 tested, 1.2% active; calls by dose curve; tested in HEK293 cells; note: potency is the fitted concentration of half-maximal effect; nearly all actives have a fitted effect of over 50% in size
HCMV inh – blocks human cytomegalovirus replication; HFF cells, HCMV-luciferase reporter, 72 h; hits give low values; activity change, negative = inhibition, % at 57.5 µM; 410,000 tested, 4.5% active; AID 1259415; in the data active = activity change below about -60%; inconclusive = no clear call, values can overlap the other calls; inactive = above about -39%
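Steps: HFFs plated, 16 h 37C; compounds added; HCMV-luciferase added to MOI 1 PFU/cell; 72 h 37C; OneGlo reagent, 5 min room temperature; luminescence read, normalized to controls.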
FMDV antiviral – blocks foot and mouth disease virus; FMDV antiviral cell-based qHTS; Potency, µM (highest dose often 57.9 µM), without a hit: top-dose activity change, negative = inhibition, most hits filed as inhibitors; 410,000 tested, 1.2% active; AID 1159524; calls by dose curve; tested in HEK293T cells; note: read-out not given here; potency is the fitted concentration of half-maximal effect; nearly all actives have a fitted effect of over 45% in size
Marburg entry inh – Marburg virus entry inhibition | Marburg virus pseudotyped entry inhibition, cell reporter | Potency, µM (highest dose often 37.8 µM), without a hit: top-dose activity change, negative = inhibition, usual class: inhibitors | 300,000 tested, 1.8% active; calls by dose curve; tested in HEK293 cells; note: potency is the fitted concentration of half-maximal effect
An asterisk follows results filed as active; ? = inconclusive; . = not tested or not shown; + = active, no number; ! = a repeat was not active; [ ] = dose if it differs, or a comment. Sampled rows, rich in hits. Any-hit rate of the full collection: about 6.2%. % is set by controls: 0 for no effect and ±100 for the full control effect.

SMILES | Lassa entry inh | HCMV inh | FMDV antiviral | Marburg entry inh
COc1ccc(CNC(=O)COc2ccc(S(=O)(=O)N3CCCCC3)cc2Cl)cc1 | 13µM* | 5 | -18% | ?
COCOc1c2c(c(OCOC)c3c(OCOC)cccc13)C(=NNS(=O)(=O)c1ccc(C)cc1)C1=C2CCCC1 | . | . | . | -17%[14.2 µM]
Cc1cccc(-c2nc(CCNC(=O)COc3ccccc3)cs2)c1 | 4%[46.1 µM] | 1 | -9% | .
O=S(=O)(/N=S1\CC=CCN1S(=O)(=O)c1ccccc1)c1ccccc1 (configuration not stated) | ? | -27 | -27% | ?
CCN(CC)c1ccc(/C=C2/C(=O)ON=C2C)cc1 | 0% | -65* | 21% | -9%
CCc1ccc(C2Sc3ccccc3NC3=C2C(=O)c2ccccc23)cc1 (configuration not stated) | ? | -85* | 54% | ?
Cc1nc(SCC(=O)Nc2cccc(Cl)c2)n[nH]1 | 7% | -9 | 0% | 13%
Cc1cc(C)c(CN2CCC(CO)(CCOc3ccccc3)CC2)cc1C | ? | -7 | -26% | 11µM*
COc1ccc2[nH]cc(CCNc3cc(-c4ccccc4C(F)(F)F)ncn3)c2c1 | . | . | -11% | .
Cc1ccccc1OCC(=O)Nc1cccc(C(=O)OCc2cc(=O)n3c(C)csc3n2)c1 | 14%[46.1 µM] | -89* | -23% | .
COc1ccc(CCN(C)Cc2c(O)ccc3cc(Br)ccc23)cc1OC | 4%[46.1 µM] | -77* | ? | ?
Clc1ccc(-c2nnc(Sc3nc4ccccc4o3)c3ccccc23)cc1 | ? | -82* | . | ?
CCn1nc(C)c(CNC(=O)c2cc(COc3ccc(C)nc3)on2)c1C | ? | -24 | ? | ?
O=C(Cc1c[nH]c2ccccc12)Nc1nnc(C2CC2)s1 | 3.5µM* | -80* | -1% | ?
O=C(NC(=S)NNC(=O)c1ccccc1O)c1ccc([N+](=O)[O-])cc1 | . | -70* | -9% | .
CCOc1ccc(/C=C2\SC(=S)N(CCC(=O)N(CCO)c3ccccc3)C2=O)cc1 | ? | -100* | -19% | ?
COCC1CCN(C(=O)c2cc(COc3ccc(F)cc3Cl)on2)C1 (configuration not stated) | . | 4 | 51% | .
Cc1cc(C(=O)NCc2nc(-c3cccc(NC(=O)c4cc(C)oc4C)c3)oc2C)nc(C)n1 | . | . | -21% | .
CCCNS(=O)(=O)c1cc(-c2nn3c(C)nnc3c3ccccc23)ccc1C | ? | -19 | 119% | ?
CCCCN(Cc1ccccc1)S(=O)(=O)c1cc(Br)cc2c1N(C(C)=O)C(C)C2 (configuration not stated) | ? | -65* | -22% | ?
Cc1cc2c(cc1C)N(C(=O)CCl)CC(=O)N2 | . | . | 40µM* | .
c1ccc2c(c1)nnn2Cn1nnc2ccccc21 | . | -63* | 0% | .
COc1ccccc1NS(=O)(=O)c1cccc(C(=O)NC2CCN(Cc3ccccc3)CC2)c1 | -28% | . | ? | ?
COc1ccc(C(=O)N/C(=C\c2ccc(-c3cccc([N+](=O)[O-])c3)o2)C(=O)NCCCN2CCOCC2)cc1 | . | -26 | ? | .
Cc1cccnc1C(NC(=O)C1CCN(Cc2ccccc2)CC1)c1ccc(F)cc1 (configuration not stated) | . | -62* | -10% | .
SMILES | Lassa entry inh | HCMV inh | FMDV antiviral | Marburg entry inh
CC(=O)Nc1cccc(NC(=O)CSc2nc(C)c(C)c(C)c2C#N)c1 | 28% | -12 | ? | ?
O=C(CSc1nc2c(c(=O)[nH]1)CN(Cc1ccc3c(c1)OCO3)CC2)Nc1ccc(F)cc1 | -5%[46.1 µM] | -6 | -21% | 17%[46.1 µM]
Cc1ccc(-c2nnc(SCC(=O)N/N=C/c3c(C)nn(-c4ccccc4)c3C)n2-c2ccc(C)cc2)cc1 | 7.1µM* | -39 | ? | ?
Cc1cc(C(F)(F)F)cc(NNC(=O)NC(=O)c2c(F)cccc2Cl)n1 | ? | ? | -11% | 7.1µM*
CC1=C(C(=O)OCc2ccccc2)C(c2ccccc2Br)NC(=O)N1 (configuration not stated) | ? | -21 | 28µM* | ?
COCCNC(=O)C1CCCN(Cc2ccc(C#N)cc2)CC1 (configuration not stated) | . | -24 | -19% | .
CSc1ccc(Cn2c(C)c(C(=O)NCc3cccc(Cl)c3)sc2=O)cc1 | . | -31 | -28% | .
N#Cc1ccccc1CSc1nnc(-c2ccc(Br)cc2)o1 | ? | 107 | 47% | ?
NC(=O)C1=C(c2ccccc2)c2ccccc2C1=O | ? | -8 | 32µM* | ?
CCCCn1c(N2CCC(Cc3ccccc3)CC2)nc2c1c(=O)[nH]c(=O)n2C | ? | -28 | 28µM* | ?
C=CCNC(=S)NNc1nc2c(c(=O)[nH]1)C1(CCCC1)Cc1ccccc1-2 | . | 2 | 26% | .
COc1ccc(C(=O)OCc2ccccc2F)cc1S(=O)(=O)N1CCCC1 | -11% | -97* | -2% | ?
COc1ccc(CCNC(=O)C2CCN(S(=O)(=O)c3cccs3)CC2)cc1OC | -7%[46.1 µM] | -96* | -17% | 10%[46.1 µM]
COc1ccc(N(C(=O)CCl)C(C(=O)NCCc2ccccc2)c2cccs2)cc1 (configuration not stated) | ? | -100* | 16µM* | ?
COc1cc(=O)n2c(c1C(=O)NC(C)c1ccco1)CCN(C(=O)c1cc(C)cc(C)c1)CC2 (configuration not stated) | . | . | 28% | .
CN(C)Cc1ncccc1Oc1nc2cc(-c3cccc(Cl)c3)sc2c(=O)n1C | . | 17 | -1% | .
CCCC1=Nc2cc(C(=O)NC3CCC(C)CC3)ccc2Sc2ccccc21 (configuration not stated) | ? | -77* | 5% | ?
COc1cc(/C=N/NC(=O)CCc2ccccc2)ccc1O | 2.8µM* | 32 | -8% | ?
CCC1CN(CC(=O)NC(C)CO)Cc2cc(OC)ccc2O1 (configuration not stated) | . | . | 4% | .
CC(C)OCCCNc1sc(S(=O)(=O)c2ccccc2)nc1S(=O)(=O)c1ccc(Cl)cc1 | -16%[46.1 µM] | -19 | 8% | -23%[46.1 µM]
Cc1ccc(Cn2ncc(Cl)c(Cl)c2=O)cc1 | ? | -10 | 40µM* | ?
COc1ccc(CCNC(=O)C(=O)NCC2CCCN2S(=O)(=O)c2cc(C)ccc2C)cc1 (configuration not stated) | 11µM* | -7 | ? | ?
Clc1cccc(-n2ncc3c(N4CCN(Cc5ccccc5)CC4)ncnc32)c1 | 0%[46.1 µM] | 1 | ? | .
CC(=O)Nc1cc(NC(C)=O)cc(-c2nc3ccccc3[nH]2)c1 | -1% | -108*! | 40µM* | 11%[46.1 µM]
COc1ccc(NC(=O)Nc2cccc(C(F)(F)F)c2)cn1 | ? | -63* | -5% | -26%[46.1 µM]
Cc1cc(Br)c(S(=O)(=O)NCc2ccncc2)cc1C | ? | -82* | -3% | ?
COc1cc(-c2noc(-c3ccc(NC4CCCCC4)c([N+](=O)[O-])c3)n2)cc(OC)c1OC | 11%[46.1 µM] | -1 | 2% | -12%[46.1 µM]
